Measurements published in PubChem BioAssay (NCATS).
Inconclusive results are not listed. Calls of active or inactive are those of the source. Unless noted, calls follow the shape of the dose curve; as a rule, active = well fitted curve in the direction sought with a large enough effect; inconclusive = small, poorly fitted or top-dose-only effect, or another doubt; inactive = no such curve, though single readings can be large; an effect the other way counts as inactive or inconclusive.

Legend:
[1] = target: Glucocorticoid receptor (Homo sapiens) (UniProt P04150); test: GR-GFP Redistribution (AID 450;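 active = compounds whose dose series gives a full or clear partial fitted curve of increased nuclear translocation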; also: potency is read from the fitted curve at half-maximal effect); conditions: U2OS GR-GFP nuclear translocation, laser cytometry, 2 h
[2] = target: Glucocorticoid receptor (Homo sapiens) (UniProt P04150); test: GR-EFC Redistribution (AID 451; calls by dose curve; also: potency is read from the fitted curve at half-maximal effect); conditions: CHO-K1 GR-EFC translocation, beta-gal luminescence, 2 h
How it was run: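 CHO-K1 cells expressing nuclear EA and GR-ED fragments of b-gal; compounds titrated up to 46 uM final, 2 h at 37 C. GR nuclear translocation read as complemented b-gal luminescence after 1 h RT detection.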

[3] = target: Mitogen-activated protein kinase 10 (Mus musculus) (UniProt Q61831); test: JNK3 AlphaScreen Assay (AID 530; active = well fitted curve in either direction with a large enough effect, not every such curve was filed as active;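 also: kinase came from lysate of stimulated human HepG2 cells; signal reports phosphorylation of biotinylated GST-cJun 1-79 at Ser73 with 10 µM ATP; % is scaled to controls: 0 for no effect and ±100 for the full control effect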); conditions: JNK3 lysate, c-Jun phosphorylation; series mostly up to 57.1 µM
How it was run: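 Activity was read by AlphaScreen after JNK3-containing HepG2 lysate (cytokine pre-activated) phosphorylated biotinylated GST-cJun with 10 uM ATP at room temperature. Phospho-Ser73 cJun antibody with Protein-A acceptor beads provided detection.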

[4] = qHTS Assay for Identification of Small Molecule Antagonists for Thrombopoietin (TPO) Signaling Pathway (AID 918); conditions: TPO-dependent cell signaling reporter, antagonist mode; also: potency is read from the fitted curve at half-maximal effect; nearly all actives have a fitted effect of over 60% in size
How it was run: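 Inhibition read as reduced luciferase luminescence after 24 h at 37 C in IL-3-deprived Ba/F3 cells carrying human TPO receptor and GPIIb-promoter reporter, stimulated with 26 pM TPO (final, its EC50) alongside compound.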

[5] = target: Muscarinic acetylcholine receptor M1 (Rattus norvegicus) (UniProt P08482); test: qHTS Assay for Antagonists of Acetylcholine Muscarinic M1 Receptor: Kinetic Measurement of Intracellular Calcium Response (AID 943); conditions: M1-expressing cells, kinetic intracellular calcium fluorescence; series mostly up to 35.3 µM;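 also: Fluo-4 calcium signal as peak divided by basal fluorescence over 4 min; nearly all actives have a fitted effect of over 75% in size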
How it was run: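 Antagonism measured as reduction of carbachol-evoked (EC80, 100 nM final) calcium flux in rat M1-CHO cells after 10 min compound exposure. Fluo-4 signal read kinetically; ratio of maximal to basal fluorescence.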

[6] = target: Pyruvate kinase (Leishmania mexicana) (UniProt Q27686); test: qHTS Validation Assay for Inhibitors of Leishmania Mexicana Pyruvate Kinase (AID 945);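 also: 0% = DMSO only neutral control wells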; conditions: purified L. mexicana pyruvate kinase, enzyme activity, E451W mutant enzyme; series mostly up to 57.5 µM
How it was run: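 The enzyme is a highly purified E451W mutant of LmPYK used at 0.2 nM. It converts 0.5 mM PEP and 0.1 mM ADP over 1 h at room temperature; product ATP is quantified by luciferase luminescence relative to DMSO controls.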

[7] = target: Pyruvate kinase PKM (Homo sapiens) (UniProt P14618); test: qHTS Assay for Activators of Human Muscle Pyruvate Kinase (AID 954; active = well fitted curve in the direction sought with a large enough effect, not every such curve was filed as active;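 also: 0% = uninhibited enzyme and -100% = no enzyme or full thiadiazolimine inhibition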); conditions: purified human muscle pyruvate kinase, luciferase-coupled luminescence, 1 h; series mostly up to 57.5 µM
How it was run: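 PKM2, human, >95% pure, 0.1 nM; PEP 0.5 mM (Km), ADP 0.1 mM; 50 mM imidazole pH 7.2, 50 mM KCl, 0.01% Tween 20, 0.05% BSA; 1 h RT; luciferase luminescence readout.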

[8] = target: Alpha-galactosidase (Coffea arabica) (UniProt Q42656); test: Counterscreen for Glucocerebrosidase Inhibitors: qHTS Assay for Coffee Bean alpha-Galactosidase at pH 4.5 (AID 957); conditions: purified coffee bean alpha-galactosidase, fluorogenic substrate; series mostly up to 76.9 µM;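 also: plate controls were enzyme alone for no effect and no enzyme for full effect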
How it was run: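 Fluorogenic qHTS at pH 4.5 (citrate buffer with Tween-20): 2 nM enzyme, 80 uM 4-MU-alpha-galactoside substrate, compound titrated 0.7 nM to 77 uM, 20 min room temperature. Glycine/NaOH stop; 4-MU read Ex 365/Em 440; Hill-equation AC50 against no-enzyme and enzyme controls.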

[9] = target: Alpha-galactosidase A (Homo sapiens) (UniProt P06280); test: Counterscreen for Glucocerebrosidase Inhibitors: qHTS Assay for Human alpha-Galactosidase at pH 4.5 (AID 992); conditions: purified enzyme, fluorogenic substrate; series mostly up to 76.9 µM; also: 0% is about no effect
How it was run: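 Fluorogenic 4-MU alpha-D-galactoside (80 uM) hydrolysis, 2 nM enzyme, pH 4.5 citrate buffer + 0.005% Tween-20; 20 min RT; NaOH/glycine pH 10 stop; Ex365/Em440. Compounds titrated 0.7 nM–77 uM; Hill-equation AC50.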

[10] = target: alpha-glucosidase (Oryza sativa, rice) (UniProt Q653V4); test: Counterscreen for Glucocerebrosidase Inhibitors: qHTS Assay for Rice alpha-Glucosidase at pH 5.0 (AID 997); conditions: rice alpha-glucosidase enzyme activity; series mostly up to 76.9 µM;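 also: 0% = full activity with enzyme and -100% = basal without enzyme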
How it was run: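 Endpoint fluorogenic assay at pH 5.0: compounds (0.7 nM to 77 uM) titrated against 4 nM rice enzyme and 400 uM 4-MU-alpha-glucoside for 20 min at room temperature; NaOH/glycine stop, read ex 365/em 440 nm, Hill-fitted AC50.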

[11] = target: Alpha-galactosidase (Coffea arabica) (UniProt Q42656); test: Counterscreen for Glucocerebrosidase Inhibitors: qHTS Assay for Coffee Bean alpha-Galactosidase at pH 5.9 (AID 998); conditions: coffee bean alpha-galactosidase enzyme assay; series mostly up to 76.9 µM;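 also: plate controls were uninhibited enzyme for no effect and no-enzyme basal signal for full effect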
How it was run: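 Enzyme 2 nM + cpd (0.7 nM–77 uM titration) + 4-MU-alpha-Gal 80 uM, pH 5.9 citrate/Tween-20, RT 20 min, NaOH/glycine stop pH 10, fluor 365/440. Normalized to no-enzyme and full-activity controls; Hill-fit AC50.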

[12] = target: DNA dC->dU-editing enzyme APOBEC-3G (Homo sapiens) (UniProt Q9HC16); test: qHTS for inhibitors of Vif-A3G interactions: Validation (AID 588379); conditions: Vif-A3G protein interaction assay; series mostly up to 46.1 µM; also: 0% is about no effect
How it was run: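 Yellow fluorescence (Ex 488, Em 500-530) of Vif-coexpressing HeLa A3G-eYFP cells, scanned by Acumen cytometer, reports blocked A3G degradation. Cells plated at 700/well overnight at 37 deg C before compound addition, then a further overnight compound incubation at 37 deg C.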

[13] = test system: Zika virus NS2B-NS3 protease; test: Primary screen GU AMC qHTS for Zika virus inhibitors (AID 1347154); conditions: Zika NS2B-NS3 unlinked protease, AMC fluorogenic substrate; series mostly up to 54.1 µM;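 also: 0% = no-inhibitor control and -100% = no-enzyme control; nearly all actives have a fitted effect of over 70% in size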
How it was run: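 Unlinked Zika NS2B hydrophilic domain–NS3 protease complex at 25 nM in 10 mM Tris-HCl pH 8.0, 0.01% Tween 20, with an AMC peptide substrate. Fluorescence change (340/450 nm) over 15 min at room temperature, normalized to controls, fitted to 4-parameter Hill.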

[14] = Confirmatory qHTS for small molecule stabilizers of the endoplasmic reticulum resident proteome: Secreted ER Calcium Modulated Protein (SERCaMP) assay (AID 1508628); conditions: SERCaMP secreted luciferase ER calcium/proteostasis reporter; series mostly up to 76.3 µM; also: % is scaled to controls: 0 for no effect and ±100 for the full control effect; nearly all actives have a fitted effect of over 40% in size
How it was run: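 Reporter secretion upon ER calcium depletion (100 nM thapsigargin, 4 h, 37C) is measured as medium luminescence with coelenterazine, after 16 h compound pretreatment of SH-SY5Y-GLuc-SERCaMP cells; primary at three concentrations up to 38.3 uM, follow-up at 11 (up to 76.6 uM).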

[15] = Cell Viability qHTS for small molecule stabilizers of the endoplasmic reticulum resident proteome (AID 1508629); conditions: cell viability counter-screen, 100 nM thapsigargin for final 4 h;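 also: potency is read from the fitted curve at half-maximal effect; compound exposure about 46 h in total before the viability read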
[16] = Primary qHTS for small molecule stabilizers of the endoplasmic reticulum resident proteome: Secreted ER Calcium Modulated Protein (SERCaMP) assay (AID 1508630); conditions: SH-SY5Y GLuc-SERCaMP (Gaussia luciferase released on ER calcium loss) secretion, thapsigargin, luminescence; series mostly up to 38.4 µM; also: % is scaled to controls: 0 for no effect and ±100 for the full control effect
How it was run: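 The SH-SY5Y reporter protocol was run at 3 concentrations up to 38.3 uM (primary) or 11 concentrations (follow-up): 16 h compound, 100 nM thapsigargin for 4 h, then extracellular luciferase luminescence.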

[17] = target: Ubiquitin carboxyl-terminal hydrolase 1 (Homo sapiens) (UniProt O94782); test: Inhibitors of USP1/UAF1: Pilot qHTS (AID 504865); conditions: purified USP1/UAF1, Ub-rhodamine cleavage fluorescence; series mostly up to 114 µM;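 also: rhodamine fluorescence freed from ubiquitin-rhodamine substrate followed over time; top concentration of the series differs between compounds; % is scaled to controls: 0 for no effect and ±100 for the full control effect; nearly all actives have a fitted effect of over 35% in size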
How it was run: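 USP1/UAF1 complex (1nM) preincubated with compound 15 min at room temperature, then Ub-Rho substrate (150nM final) added. Fluorescence read kinetically at 480/540 nm, 6 reads every 60 seconds. Buffer: 50mM HEPES pH 7.8, 0.5mM EDTA, 0.1 mg/ml BSA, 1mM TCEP, 0.01% Tween-20.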

[18] = Counterscreen qHTS for small molecule stabilizers of the endoplasmic reticulum resident proteome: GLuc-NoTag assay (AID 1508627); conditions: Gaussia luciferase NoTag secretion counterscreen, luminescence, thapsigargin 100 nM for final 4 h; series mostly up to 76.4 µM;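 also: 0% = thapsigargin alone and -100% = DMSO vehicle control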
How it was run: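 Counterscreen line: SH-SY5Y-GLuc-NoTag. Seed, 5 h; compound, 19 h; thapsigargin 100 nM, 4 h; 37C/5% CO2. Readout: secreted GLuc luminescence, coelenterazine 0.07x final, no lysis.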

[19] = target: 3',5'-cyclic-AMP phosphodiesterase 4B (Homo sapiens) (UniProt Q07343); test: qHTS Assay for Inhibitors of PDE-IV (AID 607; active = well fitted activation curve with a large enough effect in the main read-out, with a control signal flat, not every such curve was filed as active; also: % of control where 0% means no effect); conditions: HEK293 ACTOne CNG channel cells, membrane potential fluorescence; series mostly up to 22.9 µM
How it was run: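 The readout is membrane depolarisation from a cAMP-sensing CNG channel, detected with a potential dye at ex 535/em 590. Cells were HEK293-derived (endogenous PDE-IV) at 1000 cells/well, titrated up to 22.9 uM final.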

[20] = qHTS Assay for Lipid Storage Modulators (AID 1519; calls by dose curve; as to activity change, negative = inhibition: % is scaled to controls: 0 for no effect and ±100 for the full control effect); conditions: Drosophila S3 cells, BODIPY lipid droplet/cell ratio, laser cytometry, cells loaded with oleic acid
How it was run: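 Cells seeded at 5,000 per well were treated with compounds over a concentration series and loaded with oleic acid (400 uM, as added). Lipid droplet fluorescence (488 nm excitation, 500-530 nm channel) was read by laser-scanning cytometry and normalized to 20 uM Triacsin C.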

Chain of Glucocorticoid receptor (Homo sapiens) (P04150 whole entry, looked up, the tested form may be a part): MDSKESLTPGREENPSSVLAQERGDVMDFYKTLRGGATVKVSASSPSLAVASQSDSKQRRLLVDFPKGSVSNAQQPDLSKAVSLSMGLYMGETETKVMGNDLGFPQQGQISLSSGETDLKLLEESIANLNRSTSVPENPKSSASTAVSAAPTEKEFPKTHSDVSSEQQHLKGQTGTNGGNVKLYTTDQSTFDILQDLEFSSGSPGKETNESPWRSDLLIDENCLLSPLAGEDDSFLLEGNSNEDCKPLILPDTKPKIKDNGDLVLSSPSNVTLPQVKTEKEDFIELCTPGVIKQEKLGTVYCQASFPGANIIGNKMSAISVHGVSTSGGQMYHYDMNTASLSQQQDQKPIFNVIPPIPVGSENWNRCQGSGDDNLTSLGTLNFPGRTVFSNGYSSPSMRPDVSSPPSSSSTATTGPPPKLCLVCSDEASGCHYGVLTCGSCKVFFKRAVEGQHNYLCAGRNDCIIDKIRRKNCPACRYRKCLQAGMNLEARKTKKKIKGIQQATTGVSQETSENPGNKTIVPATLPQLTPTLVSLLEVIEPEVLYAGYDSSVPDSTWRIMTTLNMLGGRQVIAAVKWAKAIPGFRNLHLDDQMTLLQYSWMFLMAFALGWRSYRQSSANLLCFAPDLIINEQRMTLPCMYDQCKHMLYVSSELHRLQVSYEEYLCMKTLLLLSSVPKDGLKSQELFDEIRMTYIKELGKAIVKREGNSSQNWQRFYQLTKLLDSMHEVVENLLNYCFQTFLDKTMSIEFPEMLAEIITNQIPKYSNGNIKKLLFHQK
Chain of DNA dC->dU-editing enzyme APOBEC-3G (Homo sapiens) (Q9HC16 whole entry, looked up): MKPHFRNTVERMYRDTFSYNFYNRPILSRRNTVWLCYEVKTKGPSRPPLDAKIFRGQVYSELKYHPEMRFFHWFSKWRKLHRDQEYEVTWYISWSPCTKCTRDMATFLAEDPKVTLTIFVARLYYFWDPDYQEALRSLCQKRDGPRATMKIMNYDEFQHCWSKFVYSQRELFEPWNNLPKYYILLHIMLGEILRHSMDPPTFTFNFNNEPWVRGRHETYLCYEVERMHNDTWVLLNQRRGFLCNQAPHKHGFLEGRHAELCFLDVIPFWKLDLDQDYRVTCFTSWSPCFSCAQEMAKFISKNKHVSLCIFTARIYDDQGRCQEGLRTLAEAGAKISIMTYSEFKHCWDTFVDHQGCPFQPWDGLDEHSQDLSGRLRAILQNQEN
Chain of Alpha-galactosidase (Coffea arabica) (Q42656 whole entry, looked up): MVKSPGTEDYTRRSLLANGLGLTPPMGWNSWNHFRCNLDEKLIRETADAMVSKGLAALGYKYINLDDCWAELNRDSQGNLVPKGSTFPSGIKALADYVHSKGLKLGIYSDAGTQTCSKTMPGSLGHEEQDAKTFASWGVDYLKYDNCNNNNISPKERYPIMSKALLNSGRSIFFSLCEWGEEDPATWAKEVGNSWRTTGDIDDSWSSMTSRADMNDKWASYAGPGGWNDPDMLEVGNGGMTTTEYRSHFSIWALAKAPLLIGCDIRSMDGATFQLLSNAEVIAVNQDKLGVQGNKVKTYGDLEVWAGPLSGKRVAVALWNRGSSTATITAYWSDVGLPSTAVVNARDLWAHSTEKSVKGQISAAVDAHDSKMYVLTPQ
Chain of Ubiquitin carboxyl-terminal hydrolase 1 (Homo sapiens) (O94782 whole entry, looked up): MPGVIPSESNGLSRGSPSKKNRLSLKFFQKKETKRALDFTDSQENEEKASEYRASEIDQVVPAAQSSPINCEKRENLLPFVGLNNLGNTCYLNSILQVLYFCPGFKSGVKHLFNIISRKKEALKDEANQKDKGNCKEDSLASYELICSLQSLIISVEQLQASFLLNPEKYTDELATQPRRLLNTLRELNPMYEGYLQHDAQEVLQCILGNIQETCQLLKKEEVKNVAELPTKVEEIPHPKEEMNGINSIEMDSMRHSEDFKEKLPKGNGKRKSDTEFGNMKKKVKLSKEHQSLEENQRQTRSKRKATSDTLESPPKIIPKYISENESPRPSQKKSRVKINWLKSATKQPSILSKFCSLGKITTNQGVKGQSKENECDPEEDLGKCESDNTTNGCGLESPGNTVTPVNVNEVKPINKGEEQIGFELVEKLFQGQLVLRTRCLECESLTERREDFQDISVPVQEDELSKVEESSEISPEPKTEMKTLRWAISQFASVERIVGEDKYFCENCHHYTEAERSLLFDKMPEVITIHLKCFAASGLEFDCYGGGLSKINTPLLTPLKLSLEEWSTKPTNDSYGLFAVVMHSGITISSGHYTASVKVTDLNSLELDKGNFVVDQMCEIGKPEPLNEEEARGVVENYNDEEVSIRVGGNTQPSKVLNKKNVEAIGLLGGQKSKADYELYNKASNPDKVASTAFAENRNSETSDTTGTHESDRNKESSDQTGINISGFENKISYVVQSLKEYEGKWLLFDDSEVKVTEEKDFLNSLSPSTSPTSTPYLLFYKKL
Chain of Muscarinic acetylcholine receptor M1 (Rattus norvegicus) (P08482 whole entry, looked up): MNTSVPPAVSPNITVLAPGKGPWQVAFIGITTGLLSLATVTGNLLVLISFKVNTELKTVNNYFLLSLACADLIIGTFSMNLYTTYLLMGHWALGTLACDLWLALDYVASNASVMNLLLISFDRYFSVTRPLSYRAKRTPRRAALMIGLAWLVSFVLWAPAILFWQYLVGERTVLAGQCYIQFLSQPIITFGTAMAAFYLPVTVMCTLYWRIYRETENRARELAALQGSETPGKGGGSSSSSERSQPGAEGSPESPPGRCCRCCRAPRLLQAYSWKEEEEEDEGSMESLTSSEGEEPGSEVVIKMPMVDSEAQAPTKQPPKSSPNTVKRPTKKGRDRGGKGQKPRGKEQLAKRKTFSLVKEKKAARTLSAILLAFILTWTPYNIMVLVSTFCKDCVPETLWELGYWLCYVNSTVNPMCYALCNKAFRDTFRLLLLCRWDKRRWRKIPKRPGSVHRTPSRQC
Chain of Pyruvate kinase (Leishmania mexicana) (Q27686 2-499 E452W): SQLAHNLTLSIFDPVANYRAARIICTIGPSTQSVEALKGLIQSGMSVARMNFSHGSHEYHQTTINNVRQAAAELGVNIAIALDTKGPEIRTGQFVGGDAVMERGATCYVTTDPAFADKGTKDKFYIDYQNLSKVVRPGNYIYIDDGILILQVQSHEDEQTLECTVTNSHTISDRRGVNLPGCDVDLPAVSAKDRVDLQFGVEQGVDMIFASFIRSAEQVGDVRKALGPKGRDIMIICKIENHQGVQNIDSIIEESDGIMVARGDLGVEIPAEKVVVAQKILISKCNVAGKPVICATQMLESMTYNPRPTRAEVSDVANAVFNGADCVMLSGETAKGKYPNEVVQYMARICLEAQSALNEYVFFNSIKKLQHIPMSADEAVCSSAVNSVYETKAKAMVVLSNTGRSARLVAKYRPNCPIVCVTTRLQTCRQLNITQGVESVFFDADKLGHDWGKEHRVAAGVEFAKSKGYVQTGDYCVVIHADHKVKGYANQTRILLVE
Chain of Alpha-galactosidase A (Homo sapiens) (P06280 whole entry, looked up): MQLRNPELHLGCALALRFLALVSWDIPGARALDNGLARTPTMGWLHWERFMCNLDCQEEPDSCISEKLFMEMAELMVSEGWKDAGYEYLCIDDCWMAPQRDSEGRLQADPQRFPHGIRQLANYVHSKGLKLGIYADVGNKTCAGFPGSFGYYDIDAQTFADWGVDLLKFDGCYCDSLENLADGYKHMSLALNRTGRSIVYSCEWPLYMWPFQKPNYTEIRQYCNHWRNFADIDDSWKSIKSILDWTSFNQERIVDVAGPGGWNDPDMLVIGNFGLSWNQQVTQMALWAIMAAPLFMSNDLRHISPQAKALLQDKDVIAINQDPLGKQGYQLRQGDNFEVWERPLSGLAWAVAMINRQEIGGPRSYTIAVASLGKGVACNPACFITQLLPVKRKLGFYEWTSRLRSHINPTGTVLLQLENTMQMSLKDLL
Chain of Pyruvate kinase PKM (Homo sapiens) (P14618 whole entry, looked up): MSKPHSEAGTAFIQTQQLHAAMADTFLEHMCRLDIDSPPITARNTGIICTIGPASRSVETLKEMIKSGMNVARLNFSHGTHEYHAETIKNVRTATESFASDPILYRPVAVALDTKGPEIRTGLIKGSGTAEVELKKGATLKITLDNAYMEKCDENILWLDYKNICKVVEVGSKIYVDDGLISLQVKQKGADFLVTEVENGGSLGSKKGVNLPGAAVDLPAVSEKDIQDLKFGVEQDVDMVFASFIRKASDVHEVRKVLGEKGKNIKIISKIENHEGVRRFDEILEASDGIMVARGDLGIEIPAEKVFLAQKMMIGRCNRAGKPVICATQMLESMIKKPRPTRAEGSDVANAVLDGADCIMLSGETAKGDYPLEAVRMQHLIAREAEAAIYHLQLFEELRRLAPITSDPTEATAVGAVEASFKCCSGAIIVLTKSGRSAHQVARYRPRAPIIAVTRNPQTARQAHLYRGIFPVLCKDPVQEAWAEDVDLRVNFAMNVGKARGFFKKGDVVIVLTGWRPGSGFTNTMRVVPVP
Chain of 3',5'-cyclic-AMP phosphodiesterase 4B (Homo sapiens) (Q07343 whole entry, looked up): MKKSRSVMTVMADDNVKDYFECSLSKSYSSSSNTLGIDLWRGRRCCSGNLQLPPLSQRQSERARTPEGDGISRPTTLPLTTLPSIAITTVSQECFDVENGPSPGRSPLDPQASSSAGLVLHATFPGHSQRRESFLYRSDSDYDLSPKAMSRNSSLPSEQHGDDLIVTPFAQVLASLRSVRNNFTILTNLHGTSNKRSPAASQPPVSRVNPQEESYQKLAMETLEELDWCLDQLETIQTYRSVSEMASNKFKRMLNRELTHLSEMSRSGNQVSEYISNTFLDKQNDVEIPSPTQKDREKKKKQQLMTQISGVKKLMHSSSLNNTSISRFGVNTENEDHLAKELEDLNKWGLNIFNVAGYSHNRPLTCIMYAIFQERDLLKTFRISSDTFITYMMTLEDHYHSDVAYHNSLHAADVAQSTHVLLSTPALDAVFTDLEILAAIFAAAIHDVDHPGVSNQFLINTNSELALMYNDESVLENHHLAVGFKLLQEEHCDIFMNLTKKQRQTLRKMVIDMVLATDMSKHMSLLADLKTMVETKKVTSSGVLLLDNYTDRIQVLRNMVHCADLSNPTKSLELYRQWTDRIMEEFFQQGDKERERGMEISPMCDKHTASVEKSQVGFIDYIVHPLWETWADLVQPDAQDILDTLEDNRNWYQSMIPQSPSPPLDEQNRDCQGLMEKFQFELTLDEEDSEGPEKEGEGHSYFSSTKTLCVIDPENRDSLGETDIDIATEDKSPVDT

CNc1ccc2oc(C[C@H]3O[C@]4(CC[C@H]3C)O[C@H]([C@H](C)C(=O)c3ccc[nH]3)[C@H](C)C[C@H]4C)nc2c1C(=O)O
active: Potency [4] 3.16 µM | Potency [15] 8.91 µM
inactive: Potency [1] > 46 µM | Potency [2] > 46 µM | outcome [3] | Potency [5] | outcome [6] | outcome [7] | outcome [8] | outcome [9] | outcome [10] | outcome [11] | Potency [12] | Potency [13] | Potency [14] | Potency [16]

H-YGGFLRKYPK-OH
inactive: activity change, negative = inhibition [13] 17.1% [at 6.83 µM] | activity change, negative = inhibition [16] -17% [at 3.88 µM]

CN1CC[C@@H]2CN3CCc4cccc(c43)[C@H]2C1
inactive: Potency [1] > 46 µM | Potency [2] > 46 µM | outcome [3] | Potency [17] | Potency [12] | Potency [13] | Potency [18]

CN1C(=O)COc2c(C(=O)N[C@@H]3CN4CCC3CC4)cc(Cl)cc21
inactive: outcome [3] | Potency [19] | activity change, negative = inhibition ([20]; at 57.5 µM (top of the series)) 3.71% | Potency [17] | Potency [12] | Potency [13] | Potency [18]
11.3%: max response ([20]; measured here: lipid channel max response)
5.55%: max response ([20]; measured here: cell count channel max response)
